Experimental data taken from PubChem BioAssay (NCATS).
Inconclusive results are not listed. Entries that show only a call come without a potency. Calls of active or inactive are those of the source. Unless noted, calls follow the shape of the dose curve; as a rule, active = well fitted curve in the direction sought with a large enough effect; inconclusive = small, poorly fitted or top-dose-only effect, or another doubt; inactive = no such curve, though single readings can be large; an effect the other way counts as inactive or inconclusive.

Columns and labels:
[1] = biological target: M-phase phosphoprotein 8 (Homo sapiens) (UniProt Q99549); test: qHTS Validation Assay for Inhibitors for MPP8 Chromodomain Interactions with Methylated Histone Tails (AID 488949);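 also: AlphaScreen signal from MPP8 chromodomain bound to biotinylated H3K9me3 peptide; top concentration of the series differs between compounds; nearly all actives have a fitted effect of over 55% in size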
Procedure, shortened: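 Disruption of the preformed MPP8–trimethyl-H3K9 peptide complex (both 50 nM, 30 min, RT) is measured after 30 min compound exposure, using AlphaScreen proximity beads; aurintricarboxylic acid titration serves as plate control.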

[2] = biological target: Chromobox protein homolog 1 (Homo sapiens) (UniProt P83916); test: qHTS Validation Assay for Inhibitors of HP1-beta Chromodomain Interactions with Methylated Histone Tails (AID 488953);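 also: loss of AlphaScreen luminescence from HP1-beta binding biotinylated H3K9me3 peptide; series mostly up to about 110 µM; nearly all actives have a fitted effect of over 50% in size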
Procedure, shortened: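 HP1-beta (50 nM) preformed 30 min with biotinylated H3(1-18)K9me3 peptide (50 nM) in PBS pH 7.4, 0.01% Tween-20. Compounds added for 30 min at room temperature. Complex disruption read by AlphaScreen with streptavidin donor/nickel chelate acceptor beads (10 ug/mL each).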

[3] = biological target: Transient receptor potential cation channel subfamily V member 1 (Homo sapiens) (UniProt Q8NER1); test: HTS Assay for Compounds that Act as Enhancers of the Vanilloid Receptor 1 (AID 488979)
Procedure, shortened: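 TRPV1 cells loaded with Fluo-8 calcium dye; compound added and Ca2+ signal (ex 480/em 520 nm) followed 3 min, then capsaicin at EC20 added and read 2 more min to detect enhancement.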

[4] = biological target: Thyrotropin receptor (Homo sapiens) (UniProt P16473); test: qHTS Assay for Antagonists of the Thyroid Stimulating Hormone Receptor (AID 488980); also: series mostly up to about 58 µM
Procedure, shortened: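 Cells expressing human TSHR (HEK293) are dispensed in HBSS/HEPES containing 70 uM RO 20-1724, compound is added, then TSH at EC80 (4 nM final). Antibody in lysis buffer follows, 30 minutes at room temperature before HTRF detection.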

[5] = biological target: D(1A) dopamine receptor (Homo sapiens) (UniProt P21728); test: HTS Assay for Allosteric Agonists of the Human D1 Dopamine Receptor: Primary Screen for Agonists (AID 488981)
Procedure, shortened: (§1)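 Tetracycline-induced HEK293 Trex D1 cells with forced coupling to calcium, loaded with no-wash calcium dye; kinetic fluorescence read 180 s after compound addition for agonism, then a further 180 s after an EC20 dopamine challenge for potentiation.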

[6] = biological target: D(1A) dopamine receptor (Homo sapiens) (UniProt P21728); test: HTS Assay for Allosteric Agonists of the Human D1 Dopamine Receptor: Primary Screen for Potentiators (AID 488982)
Procedure, shortened: as §1

[7] = biological target: D(1A) dopamine receptor (Homo sapiens) (UniProt P21728); test: HTS Assay for Allosteric Agonists of the Human D1 Dopamine Receptor: Primary Screen for Antagonists (AID 488983);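 also: calcium flux response to an EC80 dopamine challenge measured with no-wash dye; nearly all actives have a fitted effect of over 65% in size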
Procedure, shortened: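 Tetracycline-induced HEK293 T-REx D1 line, force-coupled to calcium flux, read with no-wash calcium dye. Compound added after 10 s baseline, read 180 s for agonism, then EC80 dopamine added and read a further 180 s.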

[8] = Nrf2 qHTS screen for inhibitors: Validation (AID 493153; active = well fitted inhibition curve with a large enough effect in the main read-out, with a control signal flat, not every such curve was filed as active); conditions: viability change: measured here: cytotoxicity max response
Procedure, shortened: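 A549 cells carrying ARE-firefly luciferase reporter, 5000 cells/well in 5% FBS OPTI-MEM, treated with compound over a concentration series for 18-24 h at 37 C. Luciferase luminescence gave Nrf2 activity; CellTiter-Fluor fluorescence gave viability.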

[9] = qHTS for Inhibitors of Cell Surface uPA Generation: Validation Assay (AID 493164)
Procedure, shortened: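 RAW 264.7 cells (4000/well) were plated overnight, then exposed for 18 h at 37 C, 5% CO2 to compounds in a 7-point 1:5 titration (2.45 nM–38.3 uM final). Intracellular ATP was read by ATP-Lite luminescence.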

[10] = biological target: Galactokinase (Homo sapiens) (UniProt P51570); test: qHTS Validation Assay for Inhibitors of Human Galactokinase (GALK) (AID 493189)
Procedure, shortened: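 Compounds were pin-transferred into ATP buffer, then GALK-galactose mix was added (final 5 nM enzyme, 100 uM galactose, 35 uM ATP). After 1 h at room temperature, remaining ATP was measured luminescently.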

[11] = Validation screen for small molecules that induce DNA re-replication in SW480 colon adenocarcinoma cells (AID 504364)
Procedure, shortened: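 SW480 cells (250/well) exposed 48 h at 37 C, 5% CO2, then Hoechst-stained 40 min. Nuclear DNA content imaged by fluorescence scanning (405 nm excitation, 500-530 nm emission); re-replication scored as increased nuclei with elevated intensity.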

[12] = biological target: Peptidyl-prolyl cis-trans isomerase NIMA-interacting 1 (Homo sapiens) (UniProt Q13526); test: qHTS Validation Assay to Find Inhibitors of Pin1 (AID 504536; active = well fitted inhibition curve with a large enough effect in the polarisation, with a control signal flat, not every such curve was filed as active; the % refers to the polarisation)
Procedure, shortened: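 Fluorescence polarization competition: compounds (titration) displace HiFluor-488-labeled Pin1-1b peptide from Pin1 (0.3 uM final) in pH 7.5 HEPES buffer with DTT, 10 min at room temperature; %Activity normalized to no-enzyme wells, curves fitted.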

[13] = biological target: Phosphoglycerate kinase, glycosomal (Trypanosoma brucei brucei) (UniProt P07378); test: qHTS Validation Assay to Find Inhibitors of Phosphoglycerate Kinase (AID 504547)
Procedure, shortened: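 PGK activity was coupled to GAPDH (100nM final), which generates the unstable substrate 1,3-bisphosphoglycerate in-well. Reactions ran 60 minutes at room temperature in 100mM TEA pH 7.6, 5mM MgCl2, 0.01% Tween-20, then Kinase-Glo Plus luminescence was read.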

[14] = biological target: phosphoglycerate mutase (Leishmania major) (UniProt Q4Q090); test: qHTS Validation Assay to Find Inhibitors of Phosphoglycerate Mutase (AID 504548);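 also: end-point luminescence from Kinase-GloPlus after the PGAM reaction; series mostly up to about 58 µM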
Procedure, shortened: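 Inhibition of L. major PGAM was assessed by Kinase-GloPlus luminescence following a 45-minute room-temperature reaction with enzyme at 1.25nM final.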

[15] = biological target: Ubiquitin carboxyl-terminal hydrolase 1 (Homo sapiens) (UniProt O94782); test: Inhibitors of USP1/UAF1: Pilot qHTS (AID 504865); also: nearly all actives have a fitted effect of over 35% in size; also: potency is read from the fitted curve at half-maximal effect
Procedure, shortened: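 Kinetic fluorescence assay: 1nM USP1/UAF1, 15 min compound preincubation, then 150nM Ub-Rho; 480/540 nm.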

[16] = qHTS for Inhibitors of ATXN expression: Validation (AID 588378); also: nearly all actives have a fitted effect of over 75% in size; also: potency is read from the fitted curve at half-maximal effect
Procedure, shortened: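 Validation of ATXN2 expression inhibitors uses a cell-based luciferase fusion reporter in HEK293 cells, with 24 h compound exposure and paired viability (fluorescence) and reporter (luminescence) end-point reads.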

[17] = biological target: ATP-dependent 6-phosphofructokinase (Trypanosoma brucei brucei) (UniProt O15648); test: qHTS Assay to Find Inhibitors of T. brucei phosphofructokinase: hit validation (AID 492961);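 also: luminescence reports ADP formed as PFK phosphorylates fructose-6-phosphate with ATP; series mostly up to about 51 µM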
Procedure, shortened: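 Inhibition of parasite PFK is measured as reduced ADP formation, quantified via luciferase after ATP depletion. Assay used 0.1 mM ATP, 0.5 mM F6P, 1.25 nM enzyme, 45 min incubation.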

[18] = biological target: ATPase family AAA domain-containing protein 5 (Homo sapiens) (UniProt Q96QE3); test: Validation screen for small molecules that inhibit ELG1-dependent DNA repair in human embryonic kidney (HEK293T) cells expressing luciferase-tagged ELG1 (AID 493107);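 also: cells co-treated with the DNA-damaging agent 5-fluorouridine alongside compound; series mostly up to about 46 µM; inhibitors lower the ELG1-luciferase luminescence signal; nearly all actives have a fitted effect of over 70% in size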
Procedure, shortened: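 HEK293T cells expressing luciferase-tagged ELG1, 2,000 per well, treated with 5-fluorouridine plus compound for 16 h at 37 C. ONE-Glo luminescence after 30 min at room temperature reports ELG1 reporter level.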

[19] = biological target: Thyrotropin-releasing hormone receptor (Homo sapiens) (UniProt P34981); test: qHTS for Small Molecule Agonists and Allosteric Enhancers of Human TRH Receptor: Validation Screen for Agonists (AID 493127;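 active = calcium activation more than 3 SD above the typical response in the agonist read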); conditions: TRH receptor agonist cell assay; at 2 µM; stronger effect = higher value
Procedure, shortened: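 TRHR cells loaded with fluo-8 calcium dye; FDSS kinetic fluorescence (Ex 480/Em 530) read at 1 s/cycle after 23 nL compound addition. Agonist-mode calcium response recorded before the 10 nM TRH (EC20) addition.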

[20] = qHTS for Inhibitors of ATXN expression: Validation of Cytotoxic Assay (AID 588349); also: potency is read from the fitted curve at half-maximal effect
Procedure, shortened: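 HEK293 cells treated with titrated compound for 72 hr at 37 degrees C; viability read as intracellular ATP by CellTiter Glo luminescence.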

Chain of D(1A) dopamine receptor (Homo sapiens) (P21728 whole entry, looked up): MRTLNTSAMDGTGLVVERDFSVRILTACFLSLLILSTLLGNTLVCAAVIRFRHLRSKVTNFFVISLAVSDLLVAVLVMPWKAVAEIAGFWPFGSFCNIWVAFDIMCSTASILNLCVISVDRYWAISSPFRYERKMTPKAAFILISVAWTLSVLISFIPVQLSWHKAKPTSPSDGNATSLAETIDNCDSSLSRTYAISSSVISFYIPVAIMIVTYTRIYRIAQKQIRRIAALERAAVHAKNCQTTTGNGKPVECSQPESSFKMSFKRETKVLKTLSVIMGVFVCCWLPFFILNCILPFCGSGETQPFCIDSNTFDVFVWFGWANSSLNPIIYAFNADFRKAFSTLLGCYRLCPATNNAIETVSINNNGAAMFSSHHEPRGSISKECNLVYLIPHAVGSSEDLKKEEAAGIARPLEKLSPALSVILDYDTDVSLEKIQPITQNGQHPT
Chain of Ubiquitin carboxyl-terminal hydrolase 1 (Homo sapiens) (O94782 whole entry, looked up): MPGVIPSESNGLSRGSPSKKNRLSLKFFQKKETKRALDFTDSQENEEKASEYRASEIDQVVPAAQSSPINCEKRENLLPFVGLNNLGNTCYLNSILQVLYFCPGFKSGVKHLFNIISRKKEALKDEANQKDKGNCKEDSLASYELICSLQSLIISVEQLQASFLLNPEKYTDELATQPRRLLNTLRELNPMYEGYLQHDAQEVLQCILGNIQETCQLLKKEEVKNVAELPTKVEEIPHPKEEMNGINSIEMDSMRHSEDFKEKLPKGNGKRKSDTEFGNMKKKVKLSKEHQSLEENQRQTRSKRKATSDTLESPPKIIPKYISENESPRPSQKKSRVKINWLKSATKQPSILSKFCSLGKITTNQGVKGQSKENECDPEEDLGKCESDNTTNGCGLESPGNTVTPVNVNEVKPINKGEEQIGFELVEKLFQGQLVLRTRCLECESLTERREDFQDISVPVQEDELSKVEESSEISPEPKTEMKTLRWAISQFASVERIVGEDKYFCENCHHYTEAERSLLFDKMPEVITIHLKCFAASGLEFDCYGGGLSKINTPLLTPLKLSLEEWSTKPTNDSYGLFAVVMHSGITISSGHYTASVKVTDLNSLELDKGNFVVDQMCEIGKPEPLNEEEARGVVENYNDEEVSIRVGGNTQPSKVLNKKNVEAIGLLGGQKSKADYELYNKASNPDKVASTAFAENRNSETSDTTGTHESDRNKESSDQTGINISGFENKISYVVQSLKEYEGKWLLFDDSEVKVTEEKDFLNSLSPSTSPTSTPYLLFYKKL
Chain of Galactokinase (Homo sapiens) (P51570 whole entry, looked up): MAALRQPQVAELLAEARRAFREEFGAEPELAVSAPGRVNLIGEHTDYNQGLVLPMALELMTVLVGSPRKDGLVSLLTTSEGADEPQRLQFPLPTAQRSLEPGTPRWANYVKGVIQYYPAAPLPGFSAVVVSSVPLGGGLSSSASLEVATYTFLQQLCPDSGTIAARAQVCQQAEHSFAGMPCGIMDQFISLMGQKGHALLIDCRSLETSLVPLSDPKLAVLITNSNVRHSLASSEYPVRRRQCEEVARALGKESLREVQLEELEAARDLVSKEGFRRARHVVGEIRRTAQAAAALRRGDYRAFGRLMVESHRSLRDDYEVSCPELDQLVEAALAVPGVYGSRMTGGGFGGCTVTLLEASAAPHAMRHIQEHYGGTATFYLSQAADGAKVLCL
Chain of Phosphoglycerate kinase, glycosomal (Trypanosoma brucei brucei) (P07378 whole entry, looked up): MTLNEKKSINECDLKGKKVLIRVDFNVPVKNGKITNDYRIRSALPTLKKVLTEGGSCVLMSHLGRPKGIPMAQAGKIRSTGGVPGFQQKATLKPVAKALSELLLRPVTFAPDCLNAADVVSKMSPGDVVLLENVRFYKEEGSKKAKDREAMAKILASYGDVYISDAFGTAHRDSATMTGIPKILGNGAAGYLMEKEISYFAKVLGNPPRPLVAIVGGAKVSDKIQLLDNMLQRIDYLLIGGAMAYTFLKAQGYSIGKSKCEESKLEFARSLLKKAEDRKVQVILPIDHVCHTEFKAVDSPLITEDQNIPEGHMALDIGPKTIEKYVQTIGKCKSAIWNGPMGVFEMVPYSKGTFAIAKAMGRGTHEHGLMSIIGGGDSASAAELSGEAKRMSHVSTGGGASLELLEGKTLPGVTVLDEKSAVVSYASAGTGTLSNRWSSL
Chain of Peptidyl-prolyl cis-trans isomerase NIMA-interacting 1 (Homo sapiens) (Q13526 whole entry, looked up): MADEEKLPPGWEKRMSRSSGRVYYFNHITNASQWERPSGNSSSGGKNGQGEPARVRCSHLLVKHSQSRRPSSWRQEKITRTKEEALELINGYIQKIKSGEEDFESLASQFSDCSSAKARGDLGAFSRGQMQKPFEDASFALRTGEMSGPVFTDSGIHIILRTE
Chain of M-phase phosphoprotein 8 (Homo sapiens) (Q99549 whole entry, looked up): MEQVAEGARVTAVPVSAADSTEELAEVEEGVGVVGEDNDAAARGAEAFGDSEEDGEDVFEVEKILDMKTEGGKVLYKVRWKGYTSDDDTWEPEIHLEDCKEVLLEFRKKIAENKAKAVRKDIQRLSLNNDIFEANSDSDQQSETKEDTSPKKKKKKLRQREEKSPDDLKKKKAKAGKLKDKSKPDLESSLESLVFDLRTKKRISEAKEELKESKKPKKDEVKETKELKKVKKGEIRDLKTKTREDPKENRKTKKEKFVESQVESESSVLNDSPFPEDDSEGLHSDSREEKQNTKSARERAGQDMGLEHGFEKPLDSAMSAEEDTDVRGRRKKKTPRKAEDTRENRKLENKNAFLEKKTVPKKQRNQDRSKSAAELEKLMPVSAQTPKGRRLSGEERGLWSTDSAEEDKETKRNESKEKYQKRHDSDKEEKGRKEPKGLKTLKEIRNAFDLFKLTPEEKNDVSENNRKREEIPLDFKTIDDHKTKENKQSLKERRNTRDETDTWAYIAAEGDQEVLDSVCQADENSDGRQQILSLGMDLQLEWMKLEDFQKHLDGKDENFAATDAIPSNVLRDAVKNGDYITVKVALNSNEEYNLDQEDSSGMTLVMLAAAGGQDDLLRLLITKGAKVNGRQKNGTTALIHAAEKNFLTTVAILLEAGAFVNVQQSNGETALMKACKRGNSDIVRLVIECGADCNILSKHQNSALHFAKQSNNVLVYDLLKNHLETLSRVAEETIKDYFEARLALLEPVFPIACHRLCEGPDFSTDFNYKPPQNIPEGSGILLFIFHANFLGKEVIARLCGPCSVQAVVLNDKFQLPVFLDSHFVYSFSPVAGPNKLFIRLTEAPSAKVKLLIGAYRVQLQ
Chain of ATP-dependent 6-phosphofructokinase (Trypanosoma brucei brucei) (O15648 whole entry, looked up): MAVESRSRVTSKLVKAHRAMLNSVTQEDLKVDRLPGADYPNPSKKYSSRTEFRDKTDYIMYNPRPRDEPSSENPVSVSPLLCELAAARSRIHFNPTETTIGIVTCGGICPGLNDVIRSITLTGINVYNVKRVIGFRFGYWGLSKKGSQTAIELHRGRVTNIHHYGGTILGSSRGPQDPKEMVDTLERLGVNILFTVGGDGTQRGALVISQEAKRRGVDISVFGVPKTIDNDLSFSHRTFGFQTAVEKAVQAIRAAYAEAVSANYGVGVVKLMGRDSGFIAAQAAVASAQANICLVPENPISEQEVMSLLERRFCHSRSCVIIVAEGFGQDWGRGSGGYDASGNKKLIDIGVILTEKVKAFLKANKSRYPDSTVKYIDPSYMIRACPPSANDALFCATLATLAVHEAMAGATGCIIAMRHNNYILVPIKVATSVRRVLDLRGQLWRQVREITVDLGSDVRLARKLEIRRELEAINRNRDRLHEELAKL
Chain of Transient receptor potential cation channel subfamily V member 1 (Homo sapiens) (Q8NER1 whole entry, looked up): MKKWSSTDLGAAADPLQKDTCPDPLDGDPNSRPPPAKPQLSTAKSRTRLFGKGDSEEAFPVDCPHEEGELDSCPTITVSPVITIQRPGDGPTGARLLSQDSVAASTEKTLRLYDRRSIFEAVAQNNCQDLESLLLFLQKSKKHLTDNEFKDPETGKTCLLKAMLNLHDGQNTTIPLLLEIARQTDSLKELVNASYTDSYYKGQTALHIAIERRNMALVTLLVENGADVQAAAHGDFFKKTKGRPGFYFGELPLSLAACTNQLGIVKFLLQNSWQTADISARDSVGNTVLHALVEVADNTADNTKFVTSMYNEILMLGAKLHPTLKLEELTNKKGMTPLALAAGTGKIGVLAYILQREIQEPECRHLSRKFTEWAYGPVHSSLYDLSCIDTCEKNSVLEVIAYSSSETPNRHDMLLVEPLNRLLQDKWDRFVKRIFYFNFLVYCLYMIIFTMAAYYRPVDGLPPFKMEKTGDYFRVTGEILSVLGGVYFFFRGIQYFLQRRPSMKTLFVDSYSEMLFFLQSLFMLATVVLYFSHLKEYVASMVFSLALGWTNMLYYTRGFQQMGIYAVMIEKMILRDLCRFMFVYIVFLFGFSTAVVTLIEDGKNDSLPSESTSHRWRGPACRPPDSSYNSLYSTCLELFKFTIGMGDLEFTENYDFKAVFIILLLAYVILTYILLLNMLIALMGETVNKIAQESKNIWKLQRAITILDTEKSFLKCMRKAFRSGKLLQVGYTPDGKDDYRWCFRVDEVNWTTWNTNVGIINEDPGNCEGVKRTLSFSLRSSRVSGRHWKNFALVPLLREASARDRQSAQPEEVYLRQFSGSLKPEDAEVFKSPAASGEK
Chain of phosphoglycerate mutase (Leishmania major) (Q4Q090 1-553): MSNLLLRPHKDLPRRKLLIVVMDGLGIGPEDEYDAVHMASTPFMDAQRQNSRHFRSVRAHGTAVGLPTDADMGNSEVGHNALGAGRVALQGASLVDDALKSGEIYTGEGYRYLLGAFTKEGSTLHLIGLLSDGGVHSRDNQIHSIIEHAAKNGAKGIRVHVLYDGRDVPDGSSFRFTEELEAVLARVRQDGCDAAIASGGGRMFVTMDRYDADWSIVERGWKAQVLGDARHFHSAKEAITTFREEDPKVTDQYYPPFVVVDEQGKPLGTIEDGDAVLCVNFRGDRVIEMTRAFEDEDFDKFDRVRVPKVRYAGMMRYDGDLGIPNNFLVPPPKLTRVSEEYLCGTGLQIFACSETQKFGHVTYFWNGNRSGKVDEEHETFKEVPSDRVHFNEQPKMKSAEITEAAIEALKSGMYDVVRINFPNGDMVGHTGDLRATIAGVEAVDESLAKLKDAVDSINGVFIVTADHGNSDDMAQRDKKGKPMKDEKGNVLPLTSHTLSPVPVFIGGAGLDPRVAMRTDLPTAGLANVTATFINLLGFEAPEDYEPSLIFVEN

## CC(C)OC(=O)C(C)(C)Oc1ccc(C(=O)c2ccc(Cl)cc2)cc1
[1]
  Potency: inactive
[2]
  Potency: inactive
[3]
  outcome: inactive
[4]
  outcome: inactive
[5]
  outcome: inactive
[6]
  outcome: inactive
[7]
  Potency: inactive
[8]
  outcome: inactive
  viability change: 3.23%
[9]
  outcome: inactive
[10]
  outcome: inactive
[11]
  outcome: inactive
[12]
  outcome: inactive
[13]
  outcome: inactive
[14]
  outcome: inactive
[15]
  Potency: inactive
[16]
  Potency: inactive

## CCN(CC)C(=O)c1ccc(O)c(OC)c1
[1]
  Potency: inactive
[2]
  Potency: inactive
[3]
  outcome: inactive
[4]
  outcome: inactive
[5]
  outcome: inactive
[6]
  outcome: inactive
[7]
  Potency: inactive
[17]
  outcome: inactive
[18]
  outcome: inactive
[19]
  activation: 0.938% (inactive)
[8]
  outcome: inactive
  viability change: 8.03%
[9]
  outcome: inactive
[10]
  outcome: inactive
[11]
  outcome: inactive
[12]
  outcome: inactive
[13]
  outcome: inactive
[14]
  outcome: inactive
[15]
  Potency: inactive
[20]
  Potency: inactive
[16]
  Potency: inactive

## CC(=O)N[C@@H](CS)C(=O)O
[1]
  Potency: inactive
[2]
  Potency: inactive
[3]
  outcome: inactive
[4]
  outcome: inactive
[5]
  outcome: inactive
[7]
  Potency: inactive
[17]
  outcome: inactive
[18]
  outcome: inactive
[8]
  outcome: inactive
  viability change: 13.1%
[9]
  outcome: inactive
[10]
  outcome: inactive
[11]
  outcome: inactive
[12]
  outcome: inactive
[13]
  outcome: inactive
[14]
  outcome: inactive
[15]
  Potency: inactive
[20]
  Potency: inactive
[16]
  Potency: inactive

## O=c1c(-c2ccc(O)cc2)coc2cc(O)ccc12
[1]
  Potency: inactive
[2]
  Potency: inactive
[3]
  outcome: inactive
[4]
  outcome: inactive
[5]
  outcome: inactive
[6]
  outcome: inactive
[7]
  Potency: inactive
[8]
  outcome: inactive
  viability change: 1.29%
[9]
  outcome: inactive
[10]
  outcome: inactive
[11]
  outcome: inactive
[12]
  outcome: inactive
[13]
  outcome: inactive
[14]
  outcome: inactive
[15]
  Potency: inactive
[20]
  Potency: inactive
[16]
  Potency: inactive

## Cc1cccc(C)c1OCC(C)N (configuration not stated)
[1]
  Potency: inactive
[2]
  Potency: inactive
[3]
  outcome: inactive
[4]
  outcome: inactive
[5]
  outcome: inactive
[6]
  outcome: inactive
[7]
  Potency: inactive
[17]
  outcome: inactive
[18]
  outcome: inactive
[19]
  activation: 0.438% (inactive)
[8]
  outcome: inactive
  viability change: -6.18%
[9]
  outcome: inactive
[11]
  outcome: inactive
[12]
  outcome: inactive
[13]
  outcome: inactive
[14]
  outcome: inactive
[15]
  Potency: inactive
[20]
  Potency: inactive
[16]
  Potency: inactive

## CC(=O)O[C@]1(C(C)=O)CC[C@H]2[C@@H]3C=C(Cl)C4=CC(=O)[C@@H]5C[C@@H]5[C@]4(C)[C@H]3CC[C@@]21C
[1]
  Potency: inactive
[2]
  Potency: inactive
[5]
  outcome: inactive
[7]
  Potency: inactive
[17]
  outcome: inactive
[18]
  outcome: inactive
[8]
  outcome: inactive
  viability change: 2.19%
[9]
  outcome: inactive
[12]
  outcome: inactive
[13]
  outcome: inactive
[14]
  outcome: inactive
[15]
  Potency: inactive
[20]
  Potency: inactive
[16]
  Potency: inactive

## CC1(C)CCC2=C(O1)c1ccccc1C(=O)C2=O
[1]
  Potency: inactive
[3]
  outcome: inactive
[4]
  outcome: inactive
[5]
  outcome: inactive
[6]
  outcome: inactive
[7]
  Potency: inactive
[19]
  activation: -3.69% (inactive)
[9]
  outcome: inactive
[14]
  outcome: inactive
[15]
  Potency: 5.01 µM (active)
[20]
  Potency: 22.4 µM (active)
[16]
  Potency: 22.4 µM (active)
